# Activity calls are given as the source filed them. A call without a number means that no potency is given here. Unless noted, calls come from the whole dose curve; as a rule, active = well fitted curve in the direction sought with a large enough effect in the repeat runs; inconclusive = weak or mixed curves; inactive = no such curve, though single readings can be large; an effect the other way counts as inactive or inconclusive.
# Columns and labels:
# [1] = qHTS assay for identifying genotoxic compounds that show differential cytotoxicity against isogenic chicken DT40 cell lines with known DNA damage response pathways - wild type cell line (AID 743012); conditions: DT40 wild type chicken cells viability, CellTiter-Glo, 40 h; series mostly up to 68.4 µM; note: potency is the fitted concentration of half-maximal effect; nearly all actives have a fitted effect of over 60% in size
# Method in brief: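 Wild-type DT40 cells (300/well) exposed to compounds for 40 hours at 37 C/5% CO2. Viability read by CellTiter-Glo luminescence after 30 min at room temperature.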
# [2] = qHTS assay for identifying genotoxic compounds that show differential cytotoxicity against isogenic chicken DT40 cell lines with known DNA damage response pathways - Rev3 mutant cell line (AID 743014); conditions: chicken DT40 Rev3-/- viability, CellTiter-Glo, 40 h; series mostly up to 68.4 µM; note: potency is the fitted concentration of half-maximal effect; nearly all actives have a fitted effect of over 55% in size
# [3] = qHTS assay for identifying genotoxic compounds that show differential cytotoxicity against isogenic chicken DT40 cell lines with known DNA damage response pathways - Rad54/Ku70 mutant cell line (AID 743015); conditions: DT40 Rad54/Ku70 mutant viability, CellTiter-Glo, 40 h; series mostly up to 66.8 µM; note: potency is the fitted concentration of half-maximal effect; nearly all actives have a fitted effect of over 60% in size
# [4] = qHTS assay to identify small molecule antagonists of the androgen receptor (AR) signaling pathway - cell viability counter screen (AID 743033; note: nearly all actives have a fitted effect of over 45% in size; note: potency is the fitted concentration of half-maximal effect); conditions: AR-bla HEK293 viability, CellTiter-Glo luminescence, 16 h; series mostly up to 58.5 µM
# [5] = qHTS assay to identify small molecule antagonists of the thyroid receptor (TR) signaling pathway - cell viability counter screen (AID 743064); conditions: GH3.TRE-Luc viability, CellTiter-Fluor, 24 h; series mostly up to 70.3 µM; note: nearly all actives have a fitted effect of over 50% in size; note: potency is the fitted concentration of half-maximal effect
# Method in brief: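 Rat GH3 pituitary tumor cells stably expressing two TR response elements driving luciferase were plated, rested 4 h, then dosed with library compounds and T3 (1 nM final). After 23.5 h at 37 °C, CellTiter-Fluor was added for 30 min and fluorescence recorded.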
# [6] = qHTS assay to identify small molecule antagonists of the thyroid receptor (TR) signaling pathway (AID 743065); conditions: GH3.TRE-Luc, T3-stimulated luciferase inhibition, 23.5 h; series mostly up to 70.3 µM; note: nearly all actives have a fitted effect of over 55% in size; note: potency is the fitted concentration of half-maximal effect
# Method in brief: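 GH3.TRE-Luc rat pituitary cells carrying two TR response elements driving luciferase were plated for 4 h, given compound plus 1 nM T3 (final), and incubated 23.5 h at 37 C. ONE-Glo luminescence measured reporter inhibition; CellTiter-Fluor fluorescence tracked cytotoxicity.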
# [7] = tested on: thyroid hormone receptor (rat, GH3 cells); assay: qHTS assay to identify small molecule agonists of the thyroid receptor (TR) signaling pathway (AID 743066; calls by dose curve); conditions: GH3.TRE-Luc cells, TR agonist luciferase, 24 h; series mostly up to 83.9 µM
# [8] = target: Estrogen receptor (Homo sapiens) (UniProt P03372); assay: qHTS assay to identify small molecule agonists of the estrogen receptor alpha (ER-alpha) signaling pathway (AID 743075; calls by dose curve; note: potency is the fitted concentration of half-maximal effect); conditions: HEK293 ER-alpha-UAS-bla, beta-lactamase FRET ratio, 18 h; series mostly up to 70.1 µM
# Estrogen receptor (Homo sapiens), sequence (P03372 whole entry, looked up): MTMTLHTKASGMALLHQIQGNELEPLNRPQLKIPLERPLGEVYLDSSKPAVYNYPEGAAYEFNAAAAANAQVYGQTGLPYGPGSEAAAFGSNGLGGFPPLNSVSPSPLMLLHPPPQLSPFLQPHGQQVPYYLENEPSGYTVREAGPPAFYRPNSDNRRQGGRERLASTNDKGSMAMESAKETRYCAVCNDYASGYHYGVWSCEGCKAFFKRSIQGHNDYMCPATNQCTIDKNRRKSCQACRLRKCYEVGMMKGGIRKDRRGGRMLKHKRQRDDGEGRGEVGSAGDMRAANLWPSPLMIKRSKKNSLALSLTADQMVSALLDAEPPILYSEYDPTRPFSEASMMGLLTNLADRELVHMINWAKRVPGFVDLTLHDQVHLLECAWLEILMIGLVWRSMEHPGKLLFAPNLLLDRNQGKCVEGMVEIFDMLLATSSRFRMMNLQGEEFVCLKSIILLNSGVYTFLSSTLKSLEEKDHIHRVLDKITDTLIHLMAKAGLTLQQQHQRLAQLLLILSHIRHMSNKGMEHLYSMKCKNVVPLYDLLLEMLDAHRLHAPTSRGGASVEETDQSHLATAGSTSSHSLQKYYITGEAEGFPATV
# [9] = qHTS assay to identify small molecule antagonists of the estrogen receptor alpha (ER-alpha) signaling pathway using the BG1 cell line (AID 743080; calls by dose curve;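 note: BG1 cells stimulated with 17beta-estradiol alongside compound; nearly all actives have a fitted effect of over 25% in size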; note: potency is the fitted concentration of half-maximal effect); conditions: BG1Luc4E2 ERE-luciferase antagonist mode, luminescence; series mostly up to 70.3 µM
# Method in brief: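 Seeding, 24 h rest, compound transfer from DMSO, 17beta-estradiol addition, 21.5 h incubation, CellTiter-Fluor (30 min, 37 C), then ONE-Glo (30 min, room temperature): this sequence was run on BG1-Luc-4E2 reporter cells.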
# Aromatase (Homo sapiens) = Aromatase (Homo sapiens) (UniProt P11511); assay: qHTS assay to identify aromatase inhibitors (AID 743083); conditions: MCF-7 aro ERE, testosterone-driven ERE luciferase, 24 h; series mostly up to 70.3 µM; note: nearly all actives have a fitted effect of over 55% in size; note: potency is the fitted concentration of half-maximal effect
# Aromatase (Homo sapiens), sequence (P11511 whole entry, looked up): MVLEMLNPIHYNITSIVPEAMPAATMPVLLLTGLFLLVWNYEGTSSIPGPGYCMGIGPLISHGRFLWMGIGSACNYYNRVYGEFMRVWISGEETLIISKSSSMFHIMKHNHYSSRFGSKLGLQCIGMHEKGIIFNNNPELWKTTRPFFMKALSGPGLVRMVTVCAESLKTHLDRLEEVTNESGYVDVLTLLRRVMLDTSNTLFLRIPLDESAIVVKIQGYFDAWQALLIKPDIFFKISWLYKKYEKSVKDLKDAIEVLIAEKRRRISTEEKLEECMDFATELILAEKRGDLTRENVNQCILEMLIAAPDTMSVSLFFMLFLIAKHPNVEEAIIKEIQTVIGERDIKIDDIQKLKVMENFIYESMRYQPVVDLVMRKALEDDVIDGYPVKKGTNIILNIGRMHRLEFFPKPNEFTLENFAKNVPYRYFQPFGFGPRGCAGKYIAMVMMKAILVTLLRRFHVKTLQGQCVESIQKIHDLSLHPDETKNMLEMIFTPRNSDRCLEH
# [10] = qHTS assay to identify small molecule antagonists of the androgen receptor (AR) signaling pathway using the MDA cell line - cell viability counter screen (AID 743041; note: nearly all actives have a fitted effect of over 45% in size); conditions: MDA-kb2 viability, CellTiter-Fluor, 16 h, cells co-treated with R1881 androgen agonist; series mostly up to 70.3 µM
# Method in brief: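 MDA-kb2 AR-luc human breast carcinoma cells (MMTV-luciferase, AR/GR responsive) were treated with compounds plus R1881 agonist for 16 h at 37 °C. Viability was read as CellTiter-Fluor fluorescence in the same wells as the reporter assay.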
# [11] = target: Estrogen receptor (Homo sapiens) (UniProt P03372); assay: qHTS assay to identify small molecule antagonists of the estrogen receptor alpha (ER-alpha) signaling pathway (AID 743069; active = well fitted curve in the direction sought with a large enough effect in the signal ratio in the repeat runs, not every such curve was filed as active; inconclusive = weak or mixed curves, or effect the other way; inactive = no such curve, though single readings can be large or run the other way; the % refers to the signal ratio; note: potency is the fitted concentration of half-maximal effect); conditions: HEK293 ER-alpha-UAS-bla, beta-lactamase ratio, antagonist mode; series mostly up to 69.4 µM
# Method in brief: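 HEK293 cells stably carrying an ER-alpha-UAS-bla beta-lactamase reporter were pre-cultured overnight in 2% charcoal-stripped FBS medium. Test compounds in DMSO were added together with 17beta-estradiol for 18 hr at 37C. Read-out was fluorescence after 2 hr with LiveBLAzer B/G FRET substrate at room temperature.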
# [12] = qHTS assay to identify small molecule antagonists of the estrogen receptor alpha (ER-alpha) signaling pathway - cell viability counter screen (AID 743074; calls by dose curve; note: nearly all actives have a fitted effect of over 45% in size); conditions: ERalpha-bla HEK293 viability, CellTiter-Glo luminescence, 18 h; series mostly up to 69.4 µM
# [13] = target: Estrogen receptor (Homo sapiens) (UniProt P03372); assay: qHTS assay to identify small molecule agonists of the estrogen receptor alpha (ER-alpha) signaling pathway using the BG1 cell line (AID 743079); conditions: BG1Luc4E2 cells, ERE-luciferase agonist, 22 h; series mostly up to 70.3 µM; note: nearly all actives have a fitted effect of over 20% in size
# [14] = qHTS assay to identify small molecule antagonists of the estrogen receptor alpha (ER-alpha) signaling pathway using the BG1 cell line - cell viability counter screen (AID 743081); conditions: BG1Luc4E2 viability, CellTiter-Fluor, 22 h; series mostly up to 70.3 µM;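 note: compound given together with 17beta-estradiol as the ER stimulus; nearly all actives have a fitted effect of over 45% in size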
# [15] = qHTS assay to identify small molecule antagonists of the glucocorticoid receptor (GR) signaling pathway - cell viability counter screen (AID 720693); conditions: GR-bla HeLa viability, CellTiter-Glo luminescence, 18 h, with 5 nM dexamethasone present; series mostly up to 58.5 µM; note: nearly all actives have a fitted effect of over 55% in size
# [16] = target: Androgen receptor (Homo sapiens) (UniProt P10275); assay: qHTS assay to identify small molecule agonists of the androgen receptor (AR) signaling pathway (AID 743036; active = well fitted activation curve with a large enough effect in the signal ratio in the repeat runs, with a control signal flat, not every such curve was filed as active; inconclusive = weak or mixed curves, or effect the other way; inactive = no such curve, though single readings can be large or run the other way; the % refers to the signal ratio); conditions: HEK293 AR-UAS-bla GripTite, beta-lactamase FRET ratio, 16 h; series mostly up to 62.4 µM
# Androgen receptor (Homo sapiens), sequence (P10275 whole entry, looked up): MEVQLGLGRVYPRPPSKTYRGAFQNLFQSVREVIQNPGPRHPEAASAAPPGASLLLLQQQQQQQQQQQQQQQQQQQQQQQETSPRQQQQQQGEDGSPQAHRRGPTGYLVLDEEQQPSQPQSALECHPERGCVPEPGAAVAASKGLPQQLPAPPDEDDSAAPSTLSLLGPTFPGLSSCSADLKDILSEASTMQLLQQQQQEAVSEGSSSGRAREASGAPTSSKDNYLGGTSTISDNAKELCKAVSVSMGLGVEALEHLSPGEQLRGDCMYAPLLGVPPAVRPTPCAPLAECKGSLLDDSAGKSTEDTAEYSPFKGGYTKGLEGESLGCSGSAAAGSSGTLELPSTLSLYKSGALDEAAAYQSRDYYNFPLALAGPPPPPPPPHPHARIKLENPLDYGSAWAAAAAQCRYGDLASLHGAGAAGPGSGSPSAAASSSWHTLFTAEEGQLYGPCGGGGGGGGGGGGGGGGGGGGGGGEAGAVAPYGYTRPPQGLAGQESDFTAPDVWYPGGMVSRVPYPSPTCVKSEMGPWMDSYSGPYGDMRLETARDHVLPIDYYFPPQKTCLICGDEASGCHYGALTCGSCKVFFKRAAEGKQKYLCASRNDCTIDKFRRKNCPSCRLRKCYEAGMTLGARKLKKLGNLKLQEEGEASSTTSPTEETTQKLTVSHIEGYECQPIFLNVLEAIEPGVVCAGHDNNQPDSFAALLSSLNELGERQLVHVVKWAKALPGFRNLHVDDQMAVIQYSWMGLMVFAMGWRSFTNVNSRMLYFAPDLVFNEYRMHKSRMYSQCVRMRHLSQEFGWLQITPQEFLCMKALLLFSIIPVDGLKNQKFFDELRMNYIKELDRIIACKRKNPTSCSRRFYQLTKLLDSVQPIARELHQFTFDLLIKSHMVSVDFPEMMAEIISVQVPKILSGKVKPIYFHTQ
# Method in brief: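 Quantitative HTS of the Tox21 10K library in HEK293 cells bearing a stably integrated UAS-controlled beta-lactamase reporter. Compound exposure lasted 16 h at 37C. Reporter activity was detected by FRET substrate fluorescence after 2 h at room temperature.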
# [17] = target: Androgen receptor (Homo sapiens) (UniProt P10275); assay: qHTS assay to identify small molecule agonists of the androgen receptor (AR) signaling pathway using the MDA cell line (AID 743040; note: nearly all actives have a fitted effect of over 20% in size); conditions: MDA-kb2 AR-luc cells, MMTV luciferase, 16 h; series mostly up to 70.3 µM
# Method in brief: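 MDA-kb2 breast carcinoma cells stably carrying an MMTV-driven luciferase reporter (AR- and GR-responsive) were seeded and held 5 h at 37C, 0% CO2, then exposed to compounds in DMSO for 16 h. Luminescence was read 30 min after ONE-Glo addition.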
# [18] = target: Androgen receptor (Homo sapiens) (UniProt P10275); assay: qHTS assay to identify small molecule antagonists of the androgen receptor (AR) signaling pathway using the MDA cell line (AID 743042; note: nearly all actives have a fitted effect of over 55% in size); conditions: MDA-kb2 AR-luc, MMTV luciferase, R1881 antagonist, 16 h; series mostly up to 70.3 µM
# Method in brief: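 MDA-kb2 cells (human breast carcinoma, stably carrying an MMTV-luciferase reporter responsive to AR and GR) were plated at 3,000 cells/well and preincubated 5 hr at 37C, then given compound plus R1881 agonist for 16 h. ONE-Glo luminescence was read.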
structure (smiles),measurement,setting,value
CO/C=C(/C(=O)OC)c1ccccc1COc1cccc(C(F)(F)F)n1,Potency,[1],0.0769 µM (active)
same,Potency,[2],0.0769 µM (active)
same,Potency,[3],0.0485 µM (active)
same,Potency,[4],3.46 µM (active)
same,Potency,[5],inactive
same,Potency,[6],0.432 µM (active)
same,Potency,[7],inactive
same,Potency,[8],1.38 µM [inconclusive] (active)
same,Potency,[9],2.17 µM (active)
same,Potency,Aromatase (Homo sapiens),68.5 µM (active)
CC(C)(OO)c1ccccc1,Potency,[2],27.3 µM (active)
same,Potency,[3],17.2 µM (active)
same,Potency,[4],inactive
same,Potency,[10],inactive
same,Potency,[11],inactive
same,Potency,[12],inactive
same,Potency,[8],inactive
same,Potency,[13],inactive
same,Potency,[9],inactive
same,Potency,[14],inactive
same,Potency,Aromatase (Homo sapiens),inactive
CN(C)c1ccc(N(C)C)cc1,Potency,[15],inactive
same,Potency,[4],inactive
same,Potency,[10],inactive
same,Potency,[6],inactive
same,Potency,[7],inactive
same,Potency,[8],inactive
same,Potency,[14],inactive
COc1nn(CSP(=S)(OC)OC)c(=O)s1,Potency,[1],19.3 µM (active)
same,Potency,[2],45.8 µM (active)
same,Potency,[3],50.5 µM (active)
same,Potency,[7],inactive
same,Potency,[11],inactive
same,Potency,[8],inactive
same,Potency,[13],inactive
same,Potency,[9],inactive
same,Potency,[14],inactive
same,Potency,Aromatase (Homo sapiens),61.1 µM (active)
O=S(=O)(O)C(F)(F)C(F)(F)C(F)(F)C(F)(F)F,Potency,[15],inactive
same,Potency,[7],inactive
same,Potency,[11],inactive
same,Potency,[8],inactive
same,Potency,[13],inactive
same,Potency,[9],inactive
CCOP(=S)(OCC)Oc1cc(Cl)c(Br)cc1Cl,Potency,[15],inactive
same,Potency,[4],inactive
same,outcome,[16],inactive
same,Potency,[17],inactive
same,Potency,[10],inactive
same,Potency,[18],inactive
same,Potency,[5],inactive
same,Potency,[12],inactive
same,Potency,[8],inactive
same,Potency,[9],inactive
same,Potency,[14],inactive
same,Potency,Aromatase (Homo sapiens),inactive
O=C1c2ccccc2C(=O)C1C(=O)C(c1ccccc1)c1ccccc1,Potency,[15],inactive
same,Potency,[4],inactive
same,Potency,[5],inactive
same,Potency,[6],inactive
same,Potency,[7],inactive
same,Potency,[12],inactive
same,Potency,[14],inactive
same,Potency,Aromatase (Homo sapiens),inactive
c1cc2ccc3cccc4ccc(c1)c2c34,Potency,[3],67.9 µM (active)
same,Potency,[17],inactive
same,Potency,[18],inactive
same,Potency,[5],inactive
same,Potency,[6],inactive
same,Potency,[7],inactive
same,Potency,[8],inactive
same,Potency,[13],inactive
same,Potency,[9],inactive
same,Potency,Aromatase (Homo sapiens),inactive
O=C(NC(=O)c1c(F)cccc1F)Nc1cc(Cl)c(Oc2ncc(C(F)(F)F)cc2Cl)c(Cl)c1,Potency,[1],1.17 µM (active)
same,Potency,[2],2.08 µM (active)
same,Potency,[3],1.65 µM (active)
same,Potency,[17],inactive
same,Potency,[10],inactive
same,Potency,[5],58.5 µM (active)
same,Potency,[7],inactive
same,Potency,[8],inactive
same,Potency,[14],inactive
O=C1NCN(c2ccccc2)C12CCN(CCCOc1ccc(F)cc1)CC2,Potency,[1],10.6 µM (active)
same,Potency,[2],13.3 µM (active)
same,Potency,[3],16.8 µM (active)
same,Potency,[4],inactive
same,Potency,[5],13.3 µM (active)
same,Potency,[6],16.8 µM (active)
same,Potency,[11],10.7 µM [inconclusive] (active)
same,Potency,[12],inactive
same,Potency,[8],inactive
same,Potency,Aromatase (Homo sapiens),16.8 µM (active)

# Reference: PubChem BioAssay (Tox21)
